# Screening data (PubChem)
# This is a sample that favours compounds with a hit; in the whole collection about 21% have one here.
# Pf growth 96h: Primary qHTS for delayed death inhibitors of the malarial parasite plastid, 96 hour incubation; P. falciparum luciferase reporter growth, 96 h; 6.9% of 320,000 active; AID 504834, 2011; Potency, µM (titrated, usually from 28.7 µM), for the others: at the highest dose activity change, negative = inhibition, actives largely listed as inhibitors; further: potency means the concentration at half of the fitted maximal effect; on the % scale 0 is the no-effect control and ±100 the full control effect
#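 Readout is luminescence from an integrated firefly luciferase in P. falciparum. Red cells, 2% hematocrit and 0.05% parasitemia final, were cultured with compound through two parasite generations (96 hours) at 37 C, 5% CO2.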
# NS1 inh: qHTS Assay for Inhibitors of Influenza NS1 Protein Function; Potency, µM (highest dose often 46.1 µM), without a hit: at the top dose activity, positive = more growth; 0.4% of 270,000 active; AID 2326, 2010; calls by dose curve; further: potency means the concentration at half of the fitted maximal effect; actives are rising curves; nearly all actives have a fitted effect of over 50% in size
#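 OD600 was taken as the measure of yeast growth restored by compound in an NS1-expressing S. cerevisiae strain. Cells had been washed out of glucose medium and diluted 1:100 into galactose -URA medium, pH 6.0.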
# Shiga toxin inh: A qHTS for Small Molecule Inhibitors of Shiga Toxin. inhibition, % at 38.7 µM. AID 2315, 2010. 9.2% of 290,000 active. Vero cells, Shiga toxin protein synthesis inhibition reporter; in the data active means inhibition mostly above about 28%, no sharp cut-off; inactive means mostly below about 43%; further: 0% is about no effect
# Pf growth 48h: Primary qHTS for delayed death inhibitors of the malarial parasite plastid, 48 hour incubation; P. falciparum luciferase growth in erythrocytes, 48 h; Potency, µM (doses to about 28.7 µM), for inactives: top-dose activity change, negative = inhibition, usual class: inhibitors; 5.9% of 310,000 active; further: potency means the concentration at half of the fitted maximal effect; on the % scale 0 is the no-effect control and ±100 the full control effect
#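 Firefly luciferase activity from engineered P. falciparum reports growth; inhibitors lower the luminescent signal. Cultures contained 2% hematocrit erythrocytes at 0.1% final parasitemia.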
# Giardia FBPA inh: qHTS Assay for Inhibitors of Fructose-1,6-bisphosphate Aldolase from Giardia Lamblia. A8B2U2. AID 2451, 2010. 0.71% of 290,000 active. purified Giardia FBPA. Potency, µM (titrated, usually from 59.6 µM), for inactives: top-dose activity, negative = inhibition, usual class: inhibitors; further: potency means the concentration at half of the fitted maximal effect; on the % scale 0 is the no-effect control and ±100 the full control effect; nearly all actives have a fitted effect of over 55% in size
# Target sequence (A8B2U2 whole entry, looked up): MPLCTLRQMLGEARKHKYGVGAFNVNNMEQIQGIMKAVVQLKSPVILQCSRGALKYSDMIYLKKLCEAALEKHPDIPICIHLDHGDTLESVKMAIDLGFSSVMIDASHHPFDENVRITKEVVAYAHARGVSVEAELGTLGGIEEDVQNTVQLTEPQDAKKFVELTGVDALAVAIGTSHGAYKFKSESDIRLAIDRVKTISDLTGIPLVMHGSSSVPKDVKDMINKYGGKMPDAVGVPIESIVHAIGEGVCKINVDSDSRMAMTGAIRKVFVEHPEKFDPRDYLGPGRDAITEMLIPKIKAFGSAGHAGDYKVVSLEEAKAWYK
#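 Giardia FBPA (40 nM reagent) was preincubated 10 min at RT with compound (up to 57.5 uM final), then substrate plus GAPDH/TPI/NAD/arsenate coupling system with diaphorase/resazurin was added; resorufin fluorescence (525/598 nm) was read after 20 min.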
# Cycloheximide cs: Cycloheximide Counterscreen for Small Molecule Inhibitors of Shiga Toxin; AID 2314, 2010; max response, %; cell reporter, cycloheximide protein synthesis inhibition counterscreen; 12% of 300,000 active; in the data active means max response mostly above about 13%, no sharp cut-off; inactive means mostly below about 14%; further: read at 38.3 µM for the half of the compounds with a filed dose; 0% is about no effect
# * hit, by the source's call; u = inconclusive; x = no result shown; [ ] = remark or other dose. Unless noted, the call rests on the fitted dose curve; in most records, active means well fitted curve in the direction sought with a large enough effect; inconclusive means small, poorly fitted or top-dose-only effect, or another doubt; inactive means no such curve, though single readings can be large; an effect the other way counts as inactive or inconclusive.
SMILES,Pf growth 96h,NS1 inh,Shiga toxin inh,Pf growth 48h,Giardia FBPA inh,Cycloheximide cs
COCCN(C(=O)COC(=O)C1CCC(C(C)(C)C)CC1)c1c(N)n(Cc2ccccc2)c(=O)[nH]c1=O (configuration not stated),u,x,x,-25.4%,x,x
Nc1c(Cl)ncnc1NCc1ccccc1,0.415µM*,6.2%,-1.8,-10.8%,-1.4%,-2.7
O=C(Oc1ccc(C(=S)N2CCCCC2)cc1)c1ccccc1,u,-3.1%,15.0,6.7%,-20.2%,-1.9
Cc1noc(C)c1C(=O)Nc1ccc(C#N)cc1,9.9%,-3.7%,2.2,-18.4%,x,-3.1
CCc1ccccc1Nc1nc(N)nc(COC(=O)c2cccn2C)n1,11.7%,6.6%,45.8,-9.9%,-2.3%,30.5*
CCOC(=O)N1CCN(C(=O)C(=O)NN)CC1,13.1%,1.8%,-5.1,17.1%,-4.5%,-3.6
Cc1ccc(CSc2nccc(-c3c(C)nc4ccccn34)n2)cc1,u,0.0%,-5.2,13.1µM*,3.7%,1.4
Cc1ccc(-c2csc(NC(=O)CN3CCOCC3)n2)cc1,-1.6%,7.0%,10.8,-6.4%,-9.4%,0.6
COc1cc(/C=N/NS(=O)(=O)c2ccc3ccccc3c2)ccc1OCCN1CCOCC1,u,-6.4%,24.8,0.7%,-0.2%,18.4*
COc1cccc(CNCC2CCCO2)c1 (configuration not stated),-19.9%,7.8%,x,0.0%,4.7%,-2.5
CCc1ccc(OCc2cccc(C(=O)N/N=C\c3cnn(C)c3C)c2)cc1,6.9%,10.6%,53.0*,22.0%,-17.1%,14.6
COc1ccc(N2Cc3ccccc3C2=NC(=O)c2cccc([N+](=O)[O-])c2)cc1,22.7%,2.8%,9.7,164.5%,-22.6%,10.1
Cc1ccc(NC(=O)CCc2ccc(C)o2)c(Br)c1,u,-5.8%,31.2*,50.2%,3.6%,28.8*
Cc1ccccc1Nc1nc(N)nc(COC(=O)c2ccc(O)cc2)n1,2.62µM*,4.9%,-4.3,u,11.9%,20.4*
Cc1cccn2c(=O)c3c(nc12)N1CCCCC1C1(C3)C(=O)N(C)C(=O)N(C)C1=O (configuration not stated),2.94µM*,-3.2%,-3.3,u,0.3%,1.0
CS(=O)(=O)c1ccc2nc(NC(=O)CCNC(=O)c3ccc([N+](=O)[O-])cc3)sc2c1,0.738µM*,x,x,u,x,x
CCN(CC)C(=O)Oc1ccc(Cl)c2cccnc12,10.8%,-0.8%,-16.7,9.1%,-0.6%,-2.9
Cc1ccc(-c2nc3ccccc3[nH]2)cc1NC(=O)c1sc2cc(Cl)ccc2c1Cl,u,-22.7%,54.2,3.29µM*,-7.8%,19.9*
CCCCCCCN1C(Nc2ccccc2)=NC[C@@H]1CC(C)C,u,-38.9%,-9.3,u,0.6%,-3.3
CCc1cc(=O)oc2cc(OCC(=O)N3CCc4ccccc43)ccc12,74.6%,10.1%,-11.0,19.7%,3.5%,-1.5
COc1ccc(NC(=O)C2CCCN2S(=O)(=O)c2ccc(C)cc2)cc1 (configuration not stated),u,-10.6%,-15.5,x,1.7%,-4.4
CCc1ccc(NC(=O)C2CCN(S(=O)(=O)c3ccc4c(c3)NC(=O)C(C)S4)CC2)cc1 (configuration not stated),u,3.4%,-4.3,u,x,-4.8
c1ccc(-n2nnnc2SCc2cn3ccccc3n2)cc1,x,-3.9%,8.4,16.9%,-8.3%,5.1
Cc1ccc(NC(=O)CC2Oc3ccc(C)cc3NC2=O)cc1 (configuration not stated),305.1%,5.4%,-9.7,x,11.5%,13.5
Cc1ccccc1CSc1nc2ccccc2c(=O)n1C,u,x,x,9.28µM*,x,x
SMILES,Pf growth 96h,NS1 inh,Shiga toxin inh,Pf growth 48h,Giardia FBPA inh,Cycloheximide cs
Cc1ccccc1NC(=O)/C(C#N)=C\c1ccsc1,24.4%,-3.9%,55.5,-5.2%,7.2%,27.6*
Cc1ccc(OCCCC(=O)Nc2ccc(Cl)c(S(=O)(=O)N3CCOCC3)c2)cc1,10.4µM*,x,x,u,x,x
CN(C)c1ccc(/C=N/NC(=O)Cn2nnc3ccccc32)cc1,58.8%,-38.8%,26.6,21.0%,-1.3%,14.9
O=C(c1ccc(F)cc1)c1cc2ccccc2o1,-20.7%,-0.8%,41.5*,74.1%,-0.1%,25.8*
CCc1ccc(N2C(=O)C3C4C=CC(CC4)C3C2=O)cc1 (configuration not stated),205.1%,-10.3%,48.2*,u,12.2%,11.9
COC(=O)[C@@H](NC(=O)O[C@@H]1C(=O)c2ccc(OC)cc2O[C@H]1c1cccc(C(F)(F)F)c1)C(C)C,-23.6%,11.8%,19.7,-26.6%,-0.2%,-1.5
CC(=O)CCc1ccc(OCCCOc2cccc3cccnc23)cc1,u,-59.4%,45.6*,u,2.7%,28.7*
CN1CCN(C(=S)Nc2cc([N+](=O)[O-])ccc2Cl)CC1,9.9%,-18.4%,-1.8,18.5%,u,11.3*
Cc1ccc(-c2nnc(Nc3ccc(CC(N)=O)cc3)c3ccccc23)cc1S(N)(=O)=O,39.4%,-0.2%,-6.5,0.2%[0.00184 µM],-8.8%,-1.0
CC(C)c1ccccc1OCC(=O)N1CCCCCCC1,4.15µM*,-10.0%,-2.6,20.9%,8.5%,-1.2
N#CCC(=O)Nc1ccc(C(=O)OCC(=O)C23CC4CC(CC(C4)C2)C3)cc1,u,x,x,13.1µM*,x,x
CCCCN1/C(=C/c2ccc3ccccc3[n+]2CC)Sc2ccccc21,23.8%,-61.6%,-9.2,2.94µM*,2.9%,-1.9
COC(=O)c1ccccc1S(=O)(=O)N1CCC(C(=O)OCc2ccc([N+](=O)[O-])cc2)CC1,14.2%,x,x,2.1%,x,x
COC(=O)NNC(=O)Cc1cccc2ccccc12,16.1%,3.7%,-6.0,-2.6%,5.5%,-0.9
CCOc1ccccc1NC(=O)Nn1cnnc1,6.7%,3.6%,-5.6,12.2%,x,-1.1
CCOC(=O)CC1C(=O)NCCN1C1CCCC1 (configuration not stated),13.2%,2.2%,1.1,55.1%,-2.4%,-1.6
O=C(Nc1ccnn1C1CCN(Cc2ccn[nH]2)CC1)c1ccccc1,3.3%,-3.7%,-26.1,7.2%,x,0.8
CCC(C)C(NC(=O)c1ccccc1NC(=O)c1ccco1)C(=O)NNC(=O)c1ccc(OC)cc1 (configuration not stated),8.28µM*,27.5%,20.3,9.28µM*,2.8%,0.6
CCOC(=O)Cc1csc(NC(=O)Nc2ccc(Cl)cc2)n1,u,-5.3%,19.4,u,-1.4%,1.9
